Where “and” joins values, the source holds several entries; their conditions need not be identical. Equal values may be shown once. Records with an inconclusive call do not appear. Entries that show only a call come without a potency. Calls of active or inactive are those of the source. Calls follow the shape of the dose curve; as a rule, active = well fitted curve in the direction sought with a large enough effect in the repeat runs; inconclusive = weak or mixed curves; inactive = no such curve, though single readings can be large; an effect the other way counts as inactive or inconclusive.
Also: nearly all actives have a fitted effect of over 50% in size.
Potency is read from the fitted curve at half-maximal effect.

Sequence of Cytochrome P450 2C9 (Homo sapiens) (P11712 whole entry, looked up): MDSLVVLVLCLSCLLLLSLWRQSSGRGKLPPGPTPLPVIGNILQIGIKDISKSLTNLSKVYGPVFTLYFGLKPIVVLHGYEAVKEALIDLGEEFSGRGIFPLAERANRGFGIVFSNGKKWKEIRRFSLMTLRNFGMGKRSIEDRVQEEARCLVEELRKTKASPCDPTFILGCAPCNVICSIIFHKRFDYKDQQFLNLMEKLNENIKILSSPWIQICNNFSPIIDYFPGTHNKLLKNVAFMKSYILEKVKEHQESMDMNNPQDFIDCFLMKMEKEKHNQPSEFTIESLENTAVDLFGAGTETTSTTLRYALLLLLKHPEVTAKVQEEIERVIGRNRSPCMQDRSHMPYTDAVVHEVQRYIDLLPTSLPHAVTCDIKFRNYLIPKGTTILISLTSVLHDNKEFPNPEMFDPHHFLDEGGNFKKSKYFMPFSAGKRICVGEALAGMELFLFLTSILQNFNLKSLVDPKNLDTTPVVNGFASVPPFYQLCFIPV
Sequence of Voltage-gated inwardly rectifying potassium channel KCNH2 (Homo sapiens) (Q12809 whole entry, looked up): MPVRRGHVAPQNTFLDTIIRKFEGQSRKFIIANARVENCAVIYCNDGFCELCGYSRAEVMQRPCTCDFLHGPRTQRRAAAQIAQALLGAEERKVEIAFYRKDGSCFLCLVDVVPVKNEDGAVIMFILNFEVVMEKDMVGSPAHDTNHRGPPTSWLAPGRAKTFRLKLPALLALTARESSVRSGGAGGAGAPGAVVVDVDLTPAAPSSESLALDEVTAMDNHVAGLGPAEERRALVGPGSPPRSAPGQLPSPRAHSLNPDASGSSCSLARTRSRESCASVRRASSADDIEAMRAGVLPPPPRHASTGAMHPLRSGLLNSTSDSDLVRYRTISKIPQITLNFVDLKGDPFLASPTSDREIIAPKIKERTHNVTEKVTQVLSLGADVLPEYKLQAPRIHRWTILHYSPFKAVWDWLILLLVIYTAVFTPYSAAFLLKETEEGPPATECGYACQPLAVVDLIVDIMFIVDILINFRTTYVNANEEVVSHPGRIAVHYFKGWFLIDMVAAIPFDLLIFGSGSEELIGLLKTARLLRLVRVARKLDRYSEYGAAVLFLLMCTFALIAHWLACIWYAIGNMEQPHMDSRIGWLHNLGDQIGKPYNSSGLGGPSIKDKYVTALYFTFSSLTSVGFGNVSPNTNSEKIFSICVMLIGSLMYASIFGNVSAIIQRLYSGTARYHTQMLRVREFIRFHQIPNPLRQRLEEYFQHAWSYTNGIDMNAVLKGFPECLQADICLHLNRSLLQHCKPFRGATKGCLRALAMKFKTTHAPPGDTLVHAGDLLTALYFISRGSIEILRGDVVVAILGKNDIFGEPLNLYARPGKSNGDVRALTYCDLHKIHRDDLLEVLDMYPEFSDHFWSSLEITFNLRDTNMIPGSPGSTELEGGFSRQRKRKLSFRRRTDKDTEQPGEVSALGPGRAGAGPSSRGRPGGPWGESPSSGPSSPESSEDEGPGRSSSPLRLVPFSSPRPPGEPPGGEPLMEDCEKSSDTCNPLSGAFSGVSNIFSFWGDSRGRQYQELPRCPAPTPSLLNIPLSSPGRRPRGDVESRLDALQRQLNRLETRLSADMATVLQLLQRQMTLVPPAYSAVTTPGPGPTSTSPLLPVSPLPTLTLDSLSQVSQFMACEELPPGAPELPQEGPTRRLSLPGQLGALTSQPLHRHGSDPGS
Sequence of Cytochrome P450 1A2 (Homo sapiens) (P05177 whole entry, looked up): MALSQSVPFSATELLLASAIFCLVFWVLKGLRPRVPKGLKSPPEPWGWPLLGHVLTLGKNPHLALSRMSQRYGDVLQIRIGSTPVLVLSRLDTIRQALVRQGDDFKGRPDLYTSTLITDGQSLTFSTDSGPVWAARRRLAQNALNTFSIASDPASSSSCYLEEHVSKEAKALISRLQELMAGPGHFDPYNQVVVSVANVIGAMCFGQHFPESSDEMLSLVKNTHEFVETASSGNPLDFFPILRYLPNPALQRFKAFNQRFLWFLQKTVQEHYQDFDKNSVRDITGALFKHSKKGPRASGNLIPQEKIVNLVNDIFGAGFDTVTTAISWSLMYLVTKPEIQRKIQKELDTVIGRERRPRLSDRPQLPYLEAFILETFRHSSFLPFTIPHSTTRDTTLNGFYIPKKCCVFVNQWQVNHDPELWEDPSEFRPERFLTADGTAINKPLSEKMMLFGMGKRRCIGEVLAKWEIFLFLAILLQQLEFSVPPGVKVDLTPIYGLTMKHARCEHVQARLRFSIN

The first test has as its target Cytochrome P450 2C9 (Homo sapiens) (UniProt P11712). The test is described as follows: Cytochrome P450 Family 2 Subfamily C Member 9 (CYP2C9) small molecule antagonists: luciferase reporter qHTS assay (AID 1671198). The conditions noted are these: P450-Glo CYP2C9 enzyme assay, luciferin luminescence; series mostly up to 115 µM. A digest of the protocol:
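Enzyme-substrate mix preincubated with compound 10 min at room temperature; reaction started with NADPH regeneration solution, 1 h 37C. Luminescent luciferin product read after 20 min detection reagent.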
On the technique in general: A reporter such as luciferase makes a cellular process visible.
Regarding `C[C@]12CC[C@H]3[C@@H](CCC4=CC(=O)CC[C@@H]43)[C@@H]1CC[C@@H]2OC(=O)CCc1ccccc1`, the Potency is 30.9 µM (active).

Consider `C=C(C)C(=O)OCCCCOC(=O)C(=C)C`, for which the Potency was 39.9 µM (active).

As for `Nc1c(Br)cc(Br)c2c1C(=O)c1ccccc1C2=O`, the activity change, negative = inhibition is -2.78% [at 23.6 µM] (inactive).

Regarding `CCCCCBr`, the Potency result was “inactive”.

`O=C(O)C(F)(F)C(F)(F)C(F)(F)C(F)(F)C(F)(F)C(F)(F)C(F)(F)C(F)(F)F`: the Potency is 1.78 µM (active).

With `O=C(O)COc1cc(Cl)c(Cl)cc1Cl`, the Potency is 63.4 µM (active) and 39.9 µM (active).

With `O=S(=O)(c1ccccc1)c1ccccc1`, the Potency result is “inactive”.

`O=C(O)c1ccc(=O)[nH]c1`: the Potency result was “inactive”.

On to `CCOP(=S)(OCC)SCSc1cc(Cl)ccc1Cl`, for which the Potency entry was “inactive”.

Turning to `CCCCC(CC)CO[N+](=O)[O-]` (configuration not stated), the Potency result is “inactive”.

As to `COc1cc(C[C@@H](C)N)c(OC)cc1Br`, the Potency result is “inactive”.

On to `O=C1NC(=O)C(=O)C(=O)N1`, for which the Potency entry is “inactive”.

Turning to `CC(C)C1(C)N=C(c2ncccc2C(=O)O)NC1=O` (configuration not stated), the Potency result is “inactive”.

Regarding `O=CC=O`, the Potency entry is “inactive”.

Regarding `CN1CC[C@]23c4c5ccc(O)c4O[C@H]2[C@@H](O)CC[C@H]3[C@H]1C5`, the Potency entry was “inactive”.

For the compound `O=C(Cc1ccccc1)OCCc1ccccc1`, the Potency was 20 µM (active).

The next test addresses Cytochrome P450 1A2 (Homo sapiens) (UniProt P05177). The test is described as follows: Cytochrome P450 Family 1 Subfamily A Member 2 (CYP1A2) small molecule antagonists: luciferase reporter qHTS assay (AID 1671199). Conditions: P450-Glo CYP1A2 enzyme, luciferin luminescence, 1 h; series mostly up to 115 µM. A digest of the protocol:
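P450-Glo CYP1A2 enzyme–proluciferin substrate mix with compound 10 min at room temperature, then NADPH regeneration 1 h at room temperature. Luciferin detection reagent added, luminescence read after 20 min; furafylline positive control.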
For `Cc1ccccc1`, the Potency result was “inactive”.

Take `O=C(Cc1ccccc1)c1ccccc1`: the Potency is 12.6 µM (active).

On to `CCCCNC(=O)OCC#CI`, for which the Potency is 3.54 µM (active) and 5.64 µM (active).

On to `C[N+](C)(C)CCOC(=O)C(O)(c1ccccc1)c1ccccc1`, for which the Potency entry is “inactive”.

Turning to `OCC1CO1` (configuration not stated), the Potency entry is “inactive”.

`C#CC(O)(C=CCl)CC` (configuration not stated): the Potency entry was “inactive”.

Turning to `C1CS1`, the Potency is 64.9 µM (active).

As for `Nc1ccc2c(c1)Cc1ccccc1-2`, the Potency was 1.25 µM (active).

As for `CCCC[N+](CCCC)(CCCC)CCCC`, the Potency result is “inactive”.

With `Nc1cccc2ccccc12`, the Potency is 10.1 µM (active) and 5.64 µM (active).

Consider `Cc1ccc2c(C)cccc2c1`, for which the Potency result is “inactive”.

For `CC(C)[C@@H](C(=O)O[C@@H](C#N)c1cccc(Oc2ccccc2)c1)c1ccc(Cl)cc1`, the Potency result was “inactive”.

`CCOP(=O)(O)C(N)=O`: the Potency entry was “inactive”.

For `CCCSP(=S)(OCC)Oc1ccc(SC)cc1` (configuration not stated), the Potency is 2 µM (active).

Turning to `Clc1ccccc1`, the Potency result was “inactive”.

As for `CCC1(C2=NCCN2)Cc2ccccc2O1` (configuration not stated), the Potency entry is “inactive”.

Turning to `O=P(OCC(Br)CBr)(OCC(Br)CBr)OCC(Br)CBr` (configuration not stated), the Potency is 7.19 µM (active) and 9.52 µM (active).

`OC[P+](CO)(CO)CO`: the Potency result was “inactive”.

As for `CC1(C)CC(=O)CC(C)(C)N1[O]`, the Potency entry was “inactive”.

In the case of `COC1=CC(=O)O[C@@H](/C=C/c2ccc3c(c2)OCO3)C1`, the Potency was 3.41 µM (active).

On to `CCc1cnc(C2=NC(C)(C(C)C)C(=O)N2)c(C(=O)O)c1` (configuration not stated), for which the Potency result is “inactive”.

Consider `CC(C)(C)CC(C)(C)c1ccc(O)cc1`, for which the Potency was 37.3 µM (active).

Consider `CCCCC(CC)COC(=O)c1c(Br)c(Br)c(Br)c(Br)c1C(=O)OCC(CC)CCCC` (configuration not stated), for which the Potency entry was “inactive”.

Regarding `C[C@]12CC[C@H]3[C@@H](CCC4=CC(=O)CC[C@@H]43)[C@@H]1CC[C@@H]2OC(=O)CCc1ccccc1`, the Potency entry was “inactive”.

Consider `C=C(C)C(=O)OCCCCOC(=O)C(=C)C`, for which the Potency was 25.2 µM (active).

In the case of `Nc1c(Br)cc(Br)c2c1C(=O)c1ccccc1C2=O`, the Potency was 0.168 µM (active).

As for `CCCCCBr`, the Potency result was “inactive”.

Consider `O=C(O)C(F)(F)C(F)(F)C(F)(F)C(F)(F)C(F)(F)C(F)(F)C(F)(F)C(F)(F)F`, for which the Potency entry is “inactive”.

Consider `O=C(O)COc1cc(Cl)c(Cl)cc1Cl`, for which the Potency entry is “inactive”.

As to `O=S(=O)(c1ccccc1)c1ccccc1`, the Potency entry was “inactive”.

Regarding `O=C(O)c1ccc(=O)[nH]c1`, the Potency entry was “inactive”.

For `CCOP(=S)(OCC)SCSc1cc(Cl)ccc1Cl`, the Potency result is “inactive”.

`CCCCC(CC)CO[N+](=O)[O-]` (configuration not stated): the Potency result was “inactive”.

For `COc1cc(C[C@@H](C)N)c(OC)cc1Br`, the Potency was 36.5 µM (active).

As to `O=C1NC(=O)C(=O)C(=O)N1`, the Potency entry is “inactive”.

On to `CC(C)C1(C)N=C(c2ncccc2C(=O)O)NC1=O` (configuration not stated), for which the Potency entry is “inactive”.

Take `O=CC=O`: the Potency entry was “inactive”.

With `CN1CC[C@]23c4c5ccc(O)c4O[C@H]2[C@@H](O)CC[C@H]3[C@H]1C5`, the Potency entry is “inactive”.

With `O=C(Cc1ccccc1)OCCc1ccccc1`, the Potency is 10 µM (active).

Another test deals with Voltage-gated inwardly rectifying potassium channel KCNH2 (Homo sapiens) (UniProt Q12809). In words: Human Ether-a-go-go-Related Gene (hERG) channel small molecule antagonists: fluorescence cell-based qHTS assay (AID 1671200).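 As to activity change, negative = inhibition: hERG-expressing U2OS cells given a thallium stimulus after FluxOR II dye loading.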 The conditions noted are these: hERG-U2OS cells, FluxOR thallium flux fluorescence; series mostly up to 76.8 µM. The gist of the method:
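Thallium served as the potassium surrogate; its influx into dye-loaded U2OS cells carrying the channel was measured by fluorescence over 2 min.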
(In general: The hERG channel carries a current that helps repolarise heart muscle cells.)
With `Cc1ccccc1`, the Potency entry is “inactive”.

Turning to `O=C(Cc1ccccc1)c1ccccc1`, the Potency result is “inactive”.

Consider `CCCCNC(=O)OCC#CI`, for which the Potency entry was “inactive”.

`C[N+](C)(C)CCOC(=O)C(O)(c1ccccc1)c1ccccc1`: the Potency entry was “inactive”.

As for `OCC1CO1` (configuration not stated), the Potency entry was “inactive”.

As to `C#CC(O)(C=CCl)CC` (configuration not stated), the Potency result is “inactive”.

On to `C1CS1`, for which the Potency result was “inactive”.

Take `Nc1ccc2c(c1)Cc1ccccc1-2`: the Potency result was “inactive”.

As to `Nc1cccc2ccccc12`, the Potency result was “inactive”.

As for `Cc1ccc2c(C)cccc2c1`, the Potency entry is “inactive”.

As for `CC(C)[C@@H](C(=O)O[C@@H](C#N)c1cccc(Oc2ccccc2)c1)c1ccc(Cl)cc1`, the Potency result is “inactive”.

For the compound `CCOP(=O)(O)C(N)=O`, the Potency entry is “inactive”.

Consider `CCCSP(=S)(OCC)Oc1ccc(SC)cc1` (configuration not stated), for which the Potency result is “inactive”.

For `Clc1ccccc1`, the Potency entry is “inactive”.

In the case of `CCC1(C2=NCCN2)Cc2ccccc2O1` (configuration not stated), the Potency result is “inactive”.

Turning to `O=P(OCC(Br)CBr)(OCC(Br)CBr)OCC(Br)CBr` (configuration not stated), the Potency was 12.5 µM (active) and 18.5 µM (active).

As for `OC[P+](CO)(CO)CO`, the Potency result is “inactive”.

In the case of `CC1(C)CC(=O)CC(C)(C)N1[O]`, the Potency result was “inactive”.

As for `COC1=CC(=O)O[C@@H](/C=C/c2ccc3c(c2)OCO3)C1`, the Potency result is “inactive”.

As for `CCc1cnc(C2=NC(C)(C(C)C)C(=O)N2)c(C(=O)O)c1` (configuration not stated), the Potency entry was “inactive”.

As for `CC(C)(C)CC(C)(C)c1ccc(O)cc1`, the Potency is 40 µM (active).

On to `CCCCC(CC)COC(=O)c1c(Br)c(Br)c(Br)c(Br)c1C(=O)OCC(CC)CCCC` (configuration not stated), for which the Potency entry was “inactive”.

As for `C=C(C)C(=O)OCCCCOC(=O)C(=C)C`, the Potency entry was “inactive”.

With `Nc1c(Br)cc(Br)c2c1C(=O)c1ccccc1C2=O`, the activity change, negative = inhibition was -6.02% [at 15.8 µM] (inactive).

For the compound `CCCCCBr`, the Potency result is “inactive”.

In the case of `O=C(O)C(F)(F)C(F)(F)C(F)(F)C(F)(F)C(F)(F)C(F)(F)C(F)(F)C(F)(F)F`, the Potency result was “inactive”.

As to `O=C(O)COc1cc(Cl)c(Cl)cc1Cl`, the Potency entry is “inactive”.

On to `O=S(=O)(c1ccccc1)c1ccccc1`, for which the Potency entry was “inactive”.

As for `O=C(O)c1ccc(=O)[nH]c1`, the Potency entry is “inactive”.

In the case of `CCOP(=S)(OCC)SCSc1cc(Cl)ccc1Cl`, the Potency entry is “inactive”.

Regarding `CCCCC(CC)CO[N+](=O)[O-]` (configuration not stated), the Potency entry is “inactive”.

Consider `COc1cc(C[C@@H](C)N)c(OC)cc1Br`, for which the Potency result is “inactive”.

With `O=C1NC(=O)C(=O)C(=O)N1`, the Potency entry was “inactive”.

For `CC(C)C1(C)N=C(c2ncccc2C(=O)O)NC1=O` (configuration not stated), the Potency entry was “inactive”.

Consider `O=CC=O`, for which the Potency result is “inactive”.

With `CN1CC[C@]23c4c5ccc(O)c4O[C@H]2[C@@H](O)CC[C@H]3[C@H]1C5`, the Potency entry is “inactive”.

`O=C(Cc1ccccc1)OCCc1ccccc1`: the Potency entry was “inactive”.

(Values after PubChem BioAssay (Tox21).)
